High-throughput results: PubChem, National Center for Advancing Translational Sciences (NCATS)
Shiga toxin inh = A qHTS for Small Molecule Inhibitors of Shiga Toxin; Vero cells, Shiga toxin protein synthesis inhibition reporter; inhibition, % at 38.7 µM; 9.2% of 290,000 active; AID 2315, 2010; in the data active means inhibition mostly above about 28%, no sharp cut-off; inactive means mostly below about 43%; further: 0% is about no effect
Pf growth 96h = Primary qHTS for delayed death inhibitors of the malarial parasite plastid, 96 hour incubation | P. falciparum luciferase reporter growth, 96 h | Potency, µM (top dose mostly 28.7 µM), without a hit: top-dose activity change, negative = inhibition, hits mostly inhibitors | 6.9% of 320,000 active | AID 504834, 2011; further: potency means the concentration at half of the fitted maximal effect; on the % scale 0 is the no-effect control and ±100 the full control effect
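P. falciparum expressing integrated firefly luciferase grown in erythrocytes (2% hematocrit, 0.05% parasitemia final) with compounds for 96 hours at 37 C, 5% CO2. Growth inhibition read as loss of luminescence after adding luciferase detection reagent.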
Cycloheximide cs = Cycloheximide Counterscreen for Small Molecule Inhibitors of Shiga Toxin. cell reporter, cycloheximide protein synthesis inhibition counterscreen. max response, %. 12% of 300,000 active. AID 2314, 2010; in the data active means max response mostly above about 13%, no sharp cut-off; inactive means mostly below about 14%; further: read at 38.3 µM for the half of the compounds with a filed dose; 0% is about no effect
Giardia FBPA inh-1 = qHTS Assay for Inhibitors of Fructose-1,6-bisphosphate Aldolase from Giardia Lamblia; Potency, µM (doses to about 59.6 µM), for inactives: top-dose activity, negative = inhibition, most hits filed as inhibitors; A8B2U2; 0.71% of 290,000 active; purified Giardia FBPA; further: potency means the concentration at half of the fitted maximal effect; on the % scale 0 is the no-effect control and ±100 the full control effect; nearly all actives have a fitted effect of over 55% in size
Target sequence (A8B2U2 whole entry, looked up): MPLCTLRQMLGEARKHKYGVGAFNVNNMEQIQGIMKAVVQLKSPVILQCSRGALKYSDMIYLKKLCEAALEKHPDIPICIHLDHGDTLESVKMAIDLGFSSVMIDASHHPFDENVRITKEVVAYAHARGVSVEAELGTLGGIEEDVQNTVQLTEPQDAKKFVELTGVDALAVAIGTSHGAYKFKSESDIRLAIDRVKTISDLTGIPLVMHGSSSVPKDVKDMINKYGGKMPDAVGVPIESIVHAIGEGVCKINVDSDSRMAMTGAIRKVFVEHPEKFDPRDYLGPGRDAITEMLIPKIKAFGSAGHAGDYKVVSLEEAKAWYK
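Giardia FBPA (40 nM reagent) was preincubated 10 min at RT with compound (up to 57.5 uM final), then substrate plus GAPDH/TPI/NAD/arsenate coupling system with diaphorase/resazurin was added; resorufin fluorescence (525/598 nm) was read after 20 min.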
Pf growth 48h = Primary qHTS for delayed death inhibitors of the malarial parasite plastid, 48 hour incubation | P. falciparum luciferase growth in erythrocytes, 48 h | Potency, µM (titrated, usually from 28.7 µM), without a hit: top-dose activity change, negative = inhibition, actives largely listed as inhibitors | 5.9% of 310,000 active | AID 504832, 2011; further: potency means the concentration at half of the fitted maximal effect; on the % scale 0 is the no-effect control and ±100 the full control effect
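Here the parasites carry a stable luciferase gene and grow inside erythrocytes in Albumax-based RPMI medium with compound for one erythrocytic cycle. Activity is scored as loss of luminescent signal.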
NS1 inh = qHTS Assay for Inhibitors of Influenza NS1 Protein Function; AID 2326, 2010; Potency, µM (titrated, usually from 46.1 µM), without a hit: top-dose activity, positive = more growth; 0.4% of 270,000 active; calls by dose curve; further: potency means the concentration at half of the fitted maximal effect; actives are rising curves; nearly all actives have a fitted effect of over 50% in size
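In this qHTS, NS1 from influenza A is expressed in budding yeast, where it slows growth. Cells are switched from glucose to 2% galactose medium (pH 6.0, -URA), treated with compound, and growth recovery is read at OD600.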
Giardia growth = qHTS Assay for Inhibitors of Fructose-1,6-bisphosphate Aldolase from Giardia Lamblia: Giardia lamblia growth inhibition; AID 2785, 2010; Giardia lamblia trophozoite growth inhibition; Potency, µM (highest dose often 57.5 µM), for the others: at the top dose activity change, negative = inhibition, actives largely listed as inhibitors; 5% of 1,500 active; shares compounds with Giardia FBPA inh-1;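 further: potency means the concentration at half of the fitted maximal effect; trophozoites exposed to compound for 48 h at 37 °C; on the % scale 0 is the no-effect control and ±100 the full control effect; nearly all actives have a fitted effect of over 70% in size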
Mammalian tox = qHTS Assay for Inhibitors of Fructose-1,6-bisphosphate Aldolase from Giardia Lamblia: Mammalian cellular toxicity. shares compounds with Giardia FBPA inh-1. mammalian cell viability counter-screen, qHTS. Potency, µM (titrated, usually from 57.5 µM), for the others: at the highest dose viability change, negative = toxicity, most hits filed as inhibitors. 4% of 1,500 active;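 further: Chinese hamster ovary cells used as mammalian cytotoxicity surrogate; viability measured as cellular ATP by luminescence; potency means the concentration at half of the fitted maximal effect; compound exposure lasted 48 h before reading; on the % scale 0 is the no-effect control and ±100 the full control effect; nearly all actives have a fitted effect of over 60% in size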
Giardia FBPA inh-2 = qHTS Assay for Inhibitors of Fructose-1,6-bisphosphate Aldolase from Giardia Lamblia: Primary screen confirmation. shares compounds with Giardia FBPA inh-1. purified Giardia aldolase enzyme activity, qHTS. Potency, µM (series often up to 57.5 µM), for inactives: at the highest dose activity change, negative = inhibition, usual class: inhibitors. 5% of 1,500 active. AID 2787, 2010; further: potency means the concentration at half of the fitted maximal effect; on the % scale 0 is the no-effect control and ±100 the full control effect; nearly all actives have a fitted effect of over 45% in size
Rabbit FBPA inh = qHTS Assay for Inhibitors of Fructose-1,6-bisphosphate Aldolase from Giardia Lamblia: Rabbit FBPA Selectivity. shares compounds with Giardia FBPA inh-1. AID 2794, 2010. Potency, µM (doses to about 57.5 µM), without a hit: at the highest dose activity, negative = inhibition, most hits filed as inhibitors. 4% of 1,500 active. Rabbit muscle FBPA enzyme inhibition, selectivity counter-screen; further: potency means the concentration at half of the fitted maximal effect; on the % scale 0 is the no-effect control and ±100 the full control effect; nearly all actives have a fitted effect of over 60% in size
Target sequence (P00883 whole entry, looked up): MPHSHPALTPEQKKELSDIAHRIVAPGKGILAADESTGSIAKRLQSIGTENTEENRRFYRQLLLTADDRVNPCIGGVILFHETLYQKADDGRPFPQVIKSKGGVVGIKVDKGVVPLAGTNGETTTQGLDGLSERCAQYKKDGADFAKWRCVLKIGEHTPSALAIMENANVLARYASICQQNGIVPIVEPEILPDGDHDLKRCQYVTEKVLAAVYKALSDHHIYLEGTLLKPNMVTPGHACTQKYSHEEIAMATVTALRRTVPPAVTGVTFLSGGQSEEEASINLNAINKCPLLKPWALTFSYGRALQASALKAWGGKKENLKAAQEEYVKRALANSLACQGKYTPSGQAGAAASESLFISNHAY
GAPDH coupling = qHTS Assay for Inhibitors of Fructose-1,6-bisphosphate Aldolase from Giardia Lamblia: Coupling assay counterscreen confirmation; shares compounds with Giardia FBPA inh-1; Potency, µM (highest dose often 57.5 µM), inactives show at the top dose activity change, negative = inhibition, most hits filed as inhibitors; AID 2795, 2010; GAPDH coupling enzyme counterscreen, biochemical, qHTS; 6% of 1,500 active; further: potency means the concentration at half of the fitted maximal effect; on the % scale 0 is the no-effect control and ±100 the full control effect; nearly all actives have a fitted effect of over 55% in size
* marks the source's active call; other numbers are inactive results; ? = inconclusive; / = no result given; [ ] = remark or other dose. Compounds with a hit are over-represented: about 21% of the library has one in this group of screens. Unless noted, the call rests on the fitted dose curve; in most records, active means well fitted curve in the direction sought with a large enough effect; inconclusive means small, poorly fitted or top-dose-only effect, or another doubt; inactive means no such curve, though single readings can be large; an effect the other way counts as inactive or inconclusive.

SMILES	Shiga toxin inh	Pf growth 96h	Cycloheximide cs	Giardia FBPA inh-1	Pf growth 48h	NS1 inh	Giardia growth	Mammalian tox	Giardia FBPA inh-2	Rabbit FBPA inh	GAPDH coupling
C=CCNC(=S)N/N=C(\C)c1cccnc1	16	?	-1	16µM*	6%	-2%	-9%	1%	5%	-3%	7%
Nn1c(Cc2ccccc2F)n[nH]c1=S	57	?	-3	14µM*	0%	/	-19%	-3%	-4%	9%	0%
Cc1cccc(NC(=O)c2ccc(COc3ccc4ccccc4c3)o2)n1	11	185%	14	-11%	-3%	0%	/	/	/	/	/
O=C(CNS(=O)(=O)c1ccc(F)cc1)N1CCN(c2ccccc2)CC1	28	16%	10	0%	11%	2%	/	/	/	/	/
CN(C)c1cc(-c2ccccc2)nc(-c2ccccc2)n1	/	0%	-3	9%	33%	10%	/	/	/	/	/
O=C(CSc1cccc2cccnc12)Nc1cc(C(=O)O)cc(C(=O)O)c1	-5	?	-2	25µM*	-1%	8%	-1%	-5%	8%	12%	18%
O=C(O)CCC(=O)Nc1ccc(S(=O)(=O)Nc2nccs2)cc1	-5	-22%	-2	5%	-22%	11%	/	/	/	/	/
COc1cc(C2CC(=O)N(CC(=O)NCC3CCCO3)c3ccccc3S2)cc(OC)c1OC (stereo unspecified)	-5	6%	-10	7%	?	-9%	/	/	/	/	/
CSc1ccc(CN(C)CCc2ccccn2)cc1	-1	?	1	14µM*	-20%	4%	-9%[10.4 µM]	3%	1%	0%	5%
O=C(Cc1ccccc1)Nc1ccc(F)cc1	-4	38%	2	1%	26%	-3%	/	/	/	/	/
Oc1c(/C=N/c2ncn[nH]2)ccc2ccccc12	66*	6%	27*	8.9µM*	26%	-78%	19%	6%	8.9µM*	40µM*	?
COc1cccc(Nc2ncc3nc(-c4cc(F)cc(F)c4)c(=O)n(CCC#N)c3n2)c1	/	/	/	3%	/	/	/	/	/	/	/
Cc1cc(C)n(CC(=O)NC2C(=O)N3C(C(=O)O)=C(CSc4nnc(C)s4)CSC23)n1 (stereo unspecified)	-5	8%	1	13µM*	11%	/	3%	-2%	-1%	6%	1%
N#C/C(=C(/O)CCl)c1nc2c(s1)CCc1ccccc1-2	54*	?	30*	14µM*	-14%	-28%	?	-11%	?	?	-22%
CC(CCC(=O)O)C1CCC2C3CC[C@H]4CC(O)CC[C@@]4(C)C3C=C[C@]12C (stereo partly specified)	/	/	/	3%	/	/	/	/	/	/	/
O=C(O)c1ccc2cccc(O)c2n1	-3	0%	1	2.2µM*	0%	5%	?	21%	?	-28%	?
O=C(NCCc1cccc(C(F)(F)F)c1)C1CCC(=O)N(C2CC2)C1 (stereo unspecified)	-13	?	1	/	1%	12%	/	/	/	/	/
CC(C)CN(C(=O)Cn1nnc(-c2ccc(F)cc2)n1)C1CCS(=O)(=O)C1 (stereo unspecified)	/	23%	/	/	?	/	/	/	/	/	/
Cc1[nH]n(-c2ccccc2)c(=S)c1C=Nc1ccc([N+](=O)[O-])cc1	-10	-1%	-2	4.5µM*	4%	2%	-1%[38.3 µM]	-8%	-23%	35µM*	?
S=c1nc[nH]c2nc[nH]c12	3	?	-2	7.9µM*	?	-6%	17%[38.3 µM]	7.9µM*	?	5%	-6%
COCCNC(=S)NCCc1ccc(Cl)cc1Cl	10	-18%	8	-7%	-18%	/	/	/	/	/	/
O=C(N/N=C1/C[C@@H](O)[C@@H](O)[C@@H]2[C@@H]3C(=O)N(C4CCCCC4)C(=O)[C@H]3CC[C@H]12)OCc1ccccc1	/	/	/	-4%[12.9 µM]	/	/	/	/	/	/	/
Cc1c(CCO)c(=O)n2c([nH]c3ccccc32)c1C#N	-5	-3%	-3	25µM*	/	2%	15%	-4%	-13%	-10%	-11%
[NH-]c1ncnc2c1N=C[N+]2=CC=CCO	-10	0%	-3	8.9µM*	2%	4%	-10%[38.3 µM]	8%	2%	6%	11%
COc1cc(Cl)c(C)cc1NC(=S)NN	-8	?	5	20µM*	?	0%	?	1%	3%	3%	8%
SMILES	Shiga toxin inh	Pf growth 96h	Cycloheximide cs	Giardia FBPA inh-1	Pf growth 48h	NS1 inh	Giardia growth	Mammalian tox	Giardia FBPA inh-2	Rabbit FBPA inh	GAPDH coupling
O=C(N/N=C/c1ccccn1)c1cccc(S(=O)(=O)N2CCCC2)c1	-1	11%	-3	16µM*	-15%	-8%	4%[10.4 µM]	5%	6%	7%	0%
O=C(O)[C@@H](O)c1ccc(F)cc1	/	/	/	/	/	-9%	/	/	/	/	/
O=C(O)c1ncn(Cc2ccc(Br)cc2)c1C(=O)O	-12	-32%[5.75 µM]	-1	14µM*	?	/	-20%	1%	21%	22%	25%
COc1ccc(N=C(NN)c2ccc3ccccc3n2)cc1	20	2%	17	-27%	130%	13%	/	/	/	/	/
NC1=NN=C(N2N=C(c3ccc(Br)cc3)CC2(O)C(F)(F)F)n2ncnc2C1 (stereo unspecified)	-2	0%	-5	?	11%	/	14%[38.3 µM]	-1%	3%	1%	-15%
O=C(OCC(=O)N1CCCC1)c1ccccc1C(=O)c1ccccc1	/	5%	/	/	8%	/	/	/	/	/	/
O=C1C=C(O)c2cccc(O)c2C1=O	5	?	5	5.6µM*	-6%	6%	3%[10.4 µM]	19%	?	-21%	?
Cc1cc2n(n1)C(c1ccc3c(c1)OCO3)Nc1ccccc1-2 (stereo unspecified)	-2	27%	11	-3%	42%	-28%	/	/	/	/	/
